RECQ1 inh-1: qHTS Assay for Inhibitors of RecQ-Like Dna Helicase 1 (RECQ1); RECQ1 DNA unwinding, red fluorescence kinetic read; Potency, µM (series often up to 57.3 µM), inactives show top-dose activity, negative = inhibition, hits mostly inhibitors; 240,000 tested, 0.54% active; AID 2549, 2010;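 note: plate controls were vehicle for no effect and no enzyme for full effect; nearly all actives have a fitted effect of over 30% in size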
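RECQ1T1 50 nM; forked duplex (20 bp + 30-nt ss tails) 200 nM, ATP 2 mM final; pH 8.0, 2 mM MgCl2, 2.5 ug/ml poly(dI-dC); 15 min compound preincubation; discontinuous kinetic read over 2 h at RT.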
APEX1 inh: qHTS Assay for Inhibitors of the Human Apurinic/apyrimidinic Endonuclease 1 (APE1). DNA repair nuclease/redox regulator APEX1 (Homo sapiens), P27695. recombinant APE1, TAMRA/BHQ-2 abasic DNA cleavage fluorescence. Potency, µM (top dose mostly 65.8 µM), without a hit: top-dose activity change, negative = inhibition, actives largely listed as inhibitors. 350,000 tested, 0.35% active. AID 2517, 2012;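 note: plate controls were vehicle for no effect and reference inhibitor for full effect; nearly all actives have a fitted effect of over 55% in size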
Target sequence (P27695 whole entry, looked up): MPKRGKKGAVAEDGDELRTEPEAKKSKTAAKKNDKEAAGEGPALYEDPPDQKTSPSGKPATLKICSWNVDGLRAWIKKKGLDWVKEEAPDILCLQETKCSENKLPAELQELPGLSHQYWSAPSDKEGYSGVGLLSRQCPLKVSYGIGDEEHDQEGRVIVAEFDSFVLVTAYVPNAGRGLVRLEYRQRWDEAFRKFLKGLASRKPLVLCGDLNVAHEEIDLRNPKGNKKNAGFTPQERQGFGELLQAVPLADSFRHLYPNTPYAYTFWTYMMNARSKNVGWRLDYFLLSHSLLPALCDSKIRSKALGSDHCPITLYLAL
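Substrate: short duplex with […] THF abasic site, 5'-TAMRA and 3'-BHQ-2, 50 nM final. APE1 at 0.75 nM, preincubated 15 min RT with compound. Fluorescence increase from first to third read measured activity.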
BLM helicase inh: qHTS Assay for Inhibitors of Bloom's syndrome helicase (BLM) | RecQ-like DNA helicase BLM (Homo sapiens), P54132 | 350,000 tested, 0.2% active | recombinant BLM DNA unwinding, fluorescence dequenching | Potency, µM (highest dose often 56.1 µM), inactives show at the top dose activity change, negative = inhibition, actives largely listed as inhibitors;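 note: plate controls were vehicle for no effect and no enzyme for full effect; nearly all actives have a fitted effect of over 35% in size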
WRN helicase inh: qHTS for Inhibitors of WRN Helicase; Bifunctional 3'-5' exonuclease/ATP-dependent helicase WRN (Homo sapiens), Q14191; WRN helicase unwinding, fluorescent forked duplex, kinetic; Potency, µM (top dose mostly 114 µM), without a hit: top-dose activity change, negative = inhibition, usual class: inhibitors; 360,000 tested, 0.46% active; AID 651768, 2012; note: nearly all actives have a fitted effect of over 55% in size
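Kinetic fluorescence helicase assay: unwinding of a quenched forked DNA duplex (100 nM final) with 2 mM ATP final raises red fluorescence (525/598 nm). Compounds sat 15 min at room temperature with 20 nM WRN beforehand.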
L3MBTL1 block: qHTS Assay for the Inhibitors of L3MBTL1. Lethal(3)malignant brain tumor-like protein 1 (Homo sapiens), Q9Y468. AlphaScreen L3MBTL1–H3K9me1 peptide binding. Potency, µM (highest dose often 57.1 µM), inactives show at the highest dose activity, negative = inhibition, most hits filed as inhibitors. 230,000 tested, 0.66% active. AID 485360, 2010; note: nearly all actives have a fitted effect of over 60% in size
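Read-out is AlphaScreen signal from streptavidin donor and nickel chelate acceptor beads (10 ug/mL final each) bridging L3MBTL1 (50 nM) and biotinylated K9-monomethylated H3(1-15) peptide (75 nM), after 30 min compound exposure at room temperature.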
RECQ1 conf: Confirmation qHTS Assay for Inhibitors of RecQ-Like Dna Helicase 1 (RECQ1). shares compounds with RECQ1 inh-1. RECQ1 helicase DNA unwinding, fluorescence. Potency, µM (series often up to 229 µM), for inactives: at the highest dose activity change, negative = inhibition, hits mostly inhibitors. 610 tested, 28% active. AID 2708, 2010; note: nearly all actives have a fitted effect of over 45% in size
RECQ1 ADP FP: Counterscreen for RECQ1 Inhibitors: ADP Fluorescence Polarization Displacement Assay. ADP fluorescence polarization displacement counterscreen. 530 tested, 27% active. shares compounds with RECQ1 inh-1. Potency, µM (series often up to 228 µM), for the others: at the top dose activity change, negative = inhibition, most hits filed as inhibitors; note: nearly all actives have a fitted effect of over 45% in size
RECQ1 inh-2: Confirmation qHTS Assay for Inhibitors of RecQ-Like Dna Helicase 1 (RECQ1) - Round 2 Cherry Picks | 1,100 tested, 15% active | recombinant RECQ1 DNA unwinding, red fluorescence | shares compounds with RECQ1 inh-1 | Potency, µM (series often up to 119 µM), for inactives: top-dose activity, negative = inhibition, actives largely listed as inhibitors | AID 504841, 2011; note: nearly all actives have a fitted effect of over 50% in size
An asterisk follows results filed as active; i = inactive; ? = inconclusive; · = no result shown; ! = a repeat was not active; [ ] = another dose, or the depositor's remark. An excerpt weighted towards active compounds, which were near 0.92% of everything screened. Calls come from the whole dose curve; as a rule, active = well fitted curve in the direction sought with a large enough effect; inconclusive = small, poorly fitted or top-dose-only effect, or another doubt; inactive = no such curve, though single readings can be large; an effect the other way counts as inactive or inconclusive. Unless noted, % is set by controls: 0 for no effect and ±100 for the full control effect; potency is the fitted concentration of half-maximal effect.

SMILES	RECQ1 inh-1	APEX1 inh	BLM helicase inh	WRN helicase inh	L3MBTL1 block	RECQ1 conf	RECQ1 ADP FP	RECQ1 inh-2
O=C(CCCC[C@@H]1SC[C@H]2NC(=O)N[C@H]12)Nc1ccc(C(=O)O)cc1	-8.8%	-0.2%	1.9%	·	·	·	·	·
CC[C@@H](C(=O)[C@@H](C)[C@@H](O)[C@H](C)CCc1ccc(C)c(O)c1C(=O)O)C1O[C@](CC)(C2CC[C@](O)(CC)[C@H](C)O2)C[C@@H]1C (stereo partly specified)	-8.2%	-1.9%	-4.5%	·	·	·	·	·
CNC(=O)C12N=CNN=C1N(C)C(=O)N2C (stereo unspecified)	-7.8%	?	-6.8%	-25.0%	·	·	·	·
O=C1C(=O)C(c2ccc(O)cc2O)Oc2cc(O)cc(O)c21 (stereo unspecified)	·	·	·	·	·	?	·	·
COCCCN(C(=O)c1ccco1)c1nc(-c2cc(OC)ccc2OC)cs1	-7.7%	-3.7%	-7.2%	-7.8%	-3.7%	·	·	·
Cc1ccc(C2C(C#N)=C(N)Oc3c2oc(CO)cc3=O)o1 (stereo unspecified)	39.8µM*	?	-1.3%	-1.3%	?	·	·	7.9%
Cc1ccc2c(c1)sc(C)[n+]2CCCS(=O)(=O)[O-]	4.3%	1.5%	-1.2%	-4.9%	·	·	·	·
CC(C)[C@H](NC(=O)[C@H](CC(=O)O)NC(=O)CNC(=O)[C@@H](N)CCCN=C(N)N)C(=O)O	-5.6%	-0.2%	-2.7%	·	·	·	·	·
CSCC[C@H](NC(=O)[C@H](Cc1ccccc1)NC(=O)[C@H](Cc1cnc[nH]1)NC(=O)CNC(=O)[C@@H](NC(=O)[C@H](C)NC(=O)[C@H](Cc1c[nH]c2ccccc12)NC(=O)[C@H](CCC(N)=O)NC(=O)[C@@H]1CCCN1C(=O)[C@@H](NC(=O)[C@@H]1CCC(=O)N1)C(C)C)C(C)C)C(N)=O	-5.4%	-4.0%	-1.1%	·	·	·	·	·
CC[C@H]1[C@@H]2C=C[C@@H]3[C@H]4C/C=C\C(=O)NCCC[C@@H]5NC(=O)C(=C5O)C(=O)CC[C@@H]4C[C@@H]3[C@H]2C[C@H]1C	-7.7%	2.8%	-0.5%	·	·	·	·	·
CC(=C\c1ccccc1)/C=C1/SC(=S)N(C(C(=O)O)C(C)C)C1=O (stereo unspecified)	-13.9%	-4.8%	-6.1%	-30.7%	-4.9%	·	·	·
C[C@@H]1CCC[C@]2(C)CCCC[C@@]12O	-10.7%	-4.9%	0.1%	·	·	·	·	·
COc1ccc(NC(=O)CSc2nnc(-c3cccc(S(=O)(=O)N4CCCC4)c3)n2-c2ccccc2)cc1	·	35.5%	·	·	·	·	·	·
Cn1nc(C(=O)Nc2nc3ccccc3[nH]2)c2ccccc2c1=O	?	1.5%	-15.4%	-7.2%	-3.0%	·	·	?
CCOc1ccc(N=Nc2ccc(O)c3ncccc23)cc1	·	19.5%	-11.4%	12.2%	·	·	·	·
CC[C@H](C)[C@H](NC(=O)CNC(=O)[C@H](CCCNC(=N)N)NC(=O)[C@H](CO)NC(=O)[C@H](C)NC(=O)[C@H](Cc1ccc(O)cc1)NC(=O)[C@H](Cc1c[nH]c2ccccc12)NC(=O)[C@H](C)NC(=O)[C@@H]1CCCN1C(=O)[C@H](CC(N)=O)NC(=O)[C@@H](NC(=O)[C@H](CC(=O)O)NC(=O)[C@@H]1CCCN1C(=O)[C@@H](N)[C@@H](C)O)[C@@H](C)CC)C(=O)N[C@@H](CCCNC(=N)N)C(=O)N1CCC[C@H]1C(=O)N[C@H](C(=O)NCC(=O)N[C@@H](CCCNC(=N)N)C(=O)N[C@@H](Cc1ccccc1)C(N)=O)C(C)C	-2.7%	13.1%	-11.8%	·	·	·	·	·
Oc1ccc(/C=N/Nc2nc(-c3cccnc3)nc3ccccc23)c(O)c1	-1.3%	?	-23.1%	-30.8%	-27.3%	·	·	·
Cc1ccc(-c2ccc(C3C(C#N)=C(N)Oc4n[nH]c(C)c43)o2)cc1 (stereo unspecified)	14.1µM*	?	?	-28.4%	-11.8%	·	·	-12.0%
NC(=O)c1ccc(-n2nnnc2SCC(=O)Nc2ccccc2)cc1	·	56.4%	-13.8%	13.2%	-5.8%	·	·	·
N=c1c(C(=O)NCc2ccc(F)cc2)cc2c(=O)n3ccccc3nc2n1CCCN1CCOCC1	?	14.6%	-7.4%	0.3%	4.6%	·	·	3.3%
CCOC(=O)C1(CCc2ccccc2)CCN(C(=O)C2CCCO2)CC1 (stereo unspecified)	?	-1.7%	-2.2%	4.4%	3.6%	·	·	2.0%
Cc1cc(/C=N/NC(=O)C(O)(c2ccccc2)c2ccccc2)c(C)n1-c1ccc(C(=O)O)cc1	?	?	-7.1%	0.6%[11.6 µM]	-18.2%	·	·	·
CC(=O)Nc1ccc(/C=N/NC(=O)c2cc(-c3ccco3)nc3ccccc23)cc1	2.1%	5.7%	-5.1%	-0.7%	2.6%	·	·	·
COc1cccc(/C=N/NC(=O)C(=O)N2CCCC2)c1OC	-15.5%	10.4%	0.1%	1.9%	5.4%	·	·	·
O=S(=O)(Nc1cc(O)cc2cccnc12)c1ccc(Br)s1	i	-2.6%	-29.0%	·	·	·	·	·
SMILES	RECQ1 inh-1	APEX1 inh	BLM helicase inh	WRN helicase inh	L3MBTL1 block	RECQ1 conf	RECQ1 ADP FP	RECQ1 inh-2
CC1(C)CC1C(=O)N/C(=C/CCCCSCC(N)C(=O)O)C(=O)O (stereo unspecified)	16.2%	·	1.9%	·	·	·	·	·
Nc1ccc(N=Nc2ccccc2)c(N)n1	-5.3%	5.9%	-8.4%	-0.3%	-10.7%	·	·	·
C#CCOCCOCCOCCNc1nc(N2CCN(C(=O)CCCCCCCCCCNC(=O)[C@H]([C@@H](C)CC)n3cc(CCCCCN)nn3)CC2)nc(N2CCN(C(=O)CCCCCCCCCCNC(=O)[C@@H]([C@H](C)CC)n3cc(CCCCCN)nn3)CC2)n1	·	-91.7%	·	·	-10.5%	·	·	·
C[C@@](N)(Cc1ccc(O)c(O)c1)C(=O)O	11.2µM*!	1.41µM*!	5.3%	·	·	?	?	·
Cc1ccc2sc(C)[n+](CCCS(=O)(=O)[O-])c2c1	3.55µM*	-2.9%	-4.3%	?	·	9.4%[114 µM]	8.0%[91.9 µM]	·
CC(C)(C)C1CCC(C(=O)OCC(=O)c2ccc[nH]2)CC1 (stereo unspecified)	?	10.0%	-11.9%	-26.7%[57.1 µM]	-13.1%	·	·	-25.4%
Cc1ccc(-c2[nH]ncc2/C=N/n2c(COc3ccccc3)nc3ccccc3c2=O)cc1	-1.5%	6.4%	1.8%	-25.0%[57.1 µM]	1.6%	·	·	·
CCN(CC)C(=O)/C(C#N)=C/c1cc(O)c(O)c([N+](=O)[O-])c1	·	·	-10.2%	·	·	·	·	·
COC(=O)c1c(NC(=O)/C=C/C(=O)O)sc(C)c1-c1ccc(C(C)C)cc1	?	-3.3%	-5.1%	9.5%	-14.1%	·	·	-44.6%
O=C(O)C1CSC(c2ccncc2)N1 (stereo unspecified)	0.6%	-3.3%	2.7%	-32.0%	11.9%	·	·	·
CCCCNc1nc(C#N)nc(Nc2ccccc2)n1	3.6%	-17.9%	-7.1%	·	·	·	·	·
CN1CCN(c2ncnc3ccc(-c4ccccc4Cl)cc23)CC1	-12.2%	-0.6%	23.3%	·	·	·	·	·
